A selection: hits, their analogues and other compounds. The true share with any hit is near 8.2%.
ELG1 DNA repair = qHTS screen for small molecules that inhibit ELG1-dependent DNA repair in human embryonic kidney (HEK293T) cells expressing luciferase-tagged ELG1. HEK293T ELG1-luciferase reporter, luminescence, 16 h; DNA damage induced by 5-fluorouridine. Potency, µM (top dose mostly 46.1 µM), usual class: inhibitors. hit rate 2.3% among 330,000. AID 504467, 2011; further: nearly all actives have a fitted effect of over 55% in size
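DMSO vehicle served as the neutral condition. Each well held 2,000 cells given 5-fluorouridine plus compound; after 16 hr at 37 °C/5% CO2, ONE-Glo was added and luciferase measured 30 min later.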
MCF10A rereplic = A quantitative high throughput screen for small molecules that induce DNA re-replication in MCF 10a normal breast cells | MCF 10A DNA re-replication, Hoechst nuclear intensity, 48 h | Potency, µM (highest dose often 46.1 µM), most hits filed as activators | hit rate 2.9% among 350,000 | AID 624296, 2012; further: nearly all actives have a fitted effect of over 50% in size
KB-V1 MDR tox = qHTS assay for MDR1-selective chemotherapeutics: Primary screen using the drug-selected MDR subline cells KB-V1; KB-V1 MDR cells viability, CellTiter-Glo, 72 h; Potency, µM (top dose mostly 46.1 µM), usual class: cytotoxic; hit rate 3.4% among 400,000; further: nearly all actives have a fitted effect of over 60% in size
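KB-V1 cells (P-gp-expressing MDR subline of KB-3-1) in phenol-red-free DMEM with 10% FBS were exposed to library compounds over a concentration series for 72 h at 37 degrees C. Viability read by CellTiter-Glo luminescence; concentration-effect curves fitted after normalization.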
SW480 rerep = A quantitative high throughput screen for small molecules that induce DNA re-replication in SW480 colon adenocarcinoma cells | hit rate 1.8% among 340,000 | Potency, µM (top dose mostly 46.1 µM), usual class: activators | SW480 DNA re-replication, Hoechst DNA content imaging, 48 h; further: nearly all actives have a fitted effect of over 55% in size
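Image-based read-out: total Hoechst fluorescence of nuclei (405 nm excitation, 500-530 nm emission), with hits raising the fraction of high-intensity nuclei. SW480 colon cells incubated 48 hr with compounds at 37 C.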
KB-3-1 tox = qHTS assay for MDR1-selective chemotherapeutics: Primary screen using the parental adenocarcinoma cell KB-3-1 | Potency, µM (doses to about 46.1 µM), most hits filed as cytotoxic | hit rate 1.4% among 400,000 | KB-3-1 viability, CellTiter-Glo ATP luminescence, 72 h | AID 1347075, 2019; further: nearly all actives have a fitted effect of over 60% in size
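Cells are dispensed, compounds pinned in, plates held at 37 °C for 72 h, then CellTiter-Glo is added and luminescence read after 10 minutes. Cell line: parental KB-3-1 in phenol-red-free DMEM, 10% FBS.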
Each line names hits and unclear results; the compound was inactive in the other large screens. The call rests on the fitted dose curve; in most records, active means well fitted curve in the direction sought with a large enough effect; inconclusive means small, poorly fitted or top-dose-only effect, or another doubt; inactive means no such curve, though single readings can be large; an effect the other way counts as inactive or inconclusive.

O=S(=O)(c1cccc2ccccc12)N1CCC2CC1c1cc(-c3ccc4c(c3)OCO4)ccc12 (centres undefined)	none (no result: ELG1 DNA repair, MCF10A rereplic, SW480 rerep)
Cc1nn(Cc2ccc(Cl)cc2Cl)c(C)c1NC(=O)NC12CC3CC(CC(C3)C1)C2	ELG1 DNA repair inconclusive, MCF10A rereplic inconclusive, KB-V1 MDR tox 15µM, KB-3-1 tox inconclusive
C=CCn1c(Cc2cccs2)nnc1SCC(=O)c1ccc2ccccc2c1	MCF10A rereplic 12µM, KB-V1 MDR tox inconclusive
CC(C)(C)c1ccc(CC(=O)N2CCC2(C)C(=O)NS(=O)(=O)c2ccc(Cl)cc2)cc1 (centres undefined)	none (no result: ELG1 DNA repair, MCF10A rereplic, SW480 rerep)
CCOC(=O)C1=CCCN(S(=O)(=O)c2ccc(C)cc2)C1	none (no result: ELG1 DNA repair, MCF10A rereplic, SW480 rerep)
CCOCN(C(=O)Cn1cnc2cc(C)c(C)cc21)c1c(C)cccc1CC	KB-V1 MDR tox 5.17µM, KB-3-1 tox inconclusive (no result: ELG1 DNA repair, MCF10A rereplic, SW480 rerep)
Cc1ccc(Cl)cc1NC(=O)c1cc2ccccc2cc1O	MCF10A rereplic 7.3µM, KB-V1 MDR tox inconclusive, SW480 rerep inconclusive, KB-3-1 tox 9.2µM
Cc1ccc(S(=O)(=O)Cc2ccc(C(=O)NCCc3ccc(Cl)cc3)o2)cc1	none (no result: ELG1 DNA repair, MCF10A rereplic, SW480 rerep)
Cn1c(SCC(=O)Nc2ccc3nc(SCC(=O)NC4CC4)sc3c2)nnc1-c1ccccc1	ELG1 DNA repair inconclusive
COc1ccc(OC)c(S(=O)(=O)N2CCN(c3ccccn3)CC2)c1	MCF10A rereplic inconclusive, SW480 rerep inconclusive
CCOC(=O)c1c[nH]c(=S)n(-c2ccccc2)c1=O	KB-V1 MDR tox inconclusive
COc1ccc(-c2nc3c(c(=O)[nH]c(=O)n3Cc3ccccc3)n2Cc2ccccc2)cc1	ELG1 DNA repair 8.2µM, MCF10A rereplic inconclusive, KB-V1 MDR tox 3.7µM, KB-3-1 tox inconclusive
COc1cccc(CN(C)C(=O)CSc2nc3ccccc3[nH]2)c1OC	KB-V1 MDR tox 16.4µM
COc1ccccc1CCn1cnc(Cc2ccccc2)c1C(C)C	KB-V1 MDR tox 13µM, KB-3-1 tox inconclusive (no result: ELG1 DNA repair, MCF10A rereplic, SW480 rerep)
COC(=O)c1nc2nc(-c3cccs3)cc(C(F)(F)F)n2n1	SW480 rerep 0.52µM
O=C(NCc1ccc2c(c1)CCN2C(=O)c1ccccc1)c1ccc(Br)o1	none (no result: ELG1 DNA repair, MCF10A rereplic, SW480 rerep)
CC(Oc1ccccc1)C(=O)OCC(=O)N1CC(=O)Nc2ccccc21 (centres undefined)	KB-V1 MDR tox inconclusive
Cc1cccc(-n2ncc3c(NC(C)C)ncnc32)c1	ELG1 DNA repair inconclusive
CCOc1ccc(CCNc2cc(C)nc3ncnn23)cc1OCC	none
CCNC(=S)NNC(=O)c1cc(Br)cs1	SW480 rerep 16µM
CCCC(=O)NC(=S)Nc1cccc(Cl)c1N1CCCC1	MCF10A rereplic 18.4µM, SW480 rerep inconclusive
CCOc1cc(C(N)=O)cc(Br)c1OCC	ELG1 DNA repair 8.2µM
N#C/C(=C\c1cn(CCOc2ccccc2)c2ccccc12)C(=O)NCc1cccs1	MCF10A rereplic inconclusive, KB-V1 MDR tox inconclusive, SW480 rerep 16.4µM
CCSc1nnc(NC(=O)C2CCN(C(=O)c3ccc(F)cc3)CC2)s1	KB-V1 MDR tox 20.6µM
CN(Cc1nc(-c2ccncc2)no1)S(=O)(=O)c1ccc(Cl)cc1	ELG1 DNA repair inconclusive, KB-V1 MDR tox 14.6µM
Cc1cc(C)c(C)c(C(=O)CSc2nnc(-c3ccc4[nH]c(C)c(C)c4c3)o2)c1C	ELG1 DNA repair 16µM, MCF10A rereplic 13µM, KB-V1 MDR tox inconclusive, SW480 rerep inconclusive
O=C(/C=C/c1ccccc1Cl)Nc1ccc(-c2nnc3n2CCCCC3)cc1	ELG1 DNA repair 18µM, MCF10A rereplic inconclusive
CC(C)(C)c1ccc(C(=O)NNc2ncnc3c2cnn3-c2ccccc2)cc1	none (no result: ELG1 DNA repair, MCF10A rereplic, SW480 rerep)
CC(C)(Oc1ccc(Cl)cc1)C(=O)NCC1CCCO1 (centres undefined)	none
CCCNC(=O)c1ccccc1NC(=O)c1ccccc1N(C)S(=O)(=O)c1ccc(C)cc1	ELG1 DNA repair 23µM, MCF10A rereplic inconclusive, KB-V1 MDR tox inconclusive, SW480 rerep inconclusive, KB-3-1 tox 18µM
COc1ccc(C2CC(=O)C=C3c4ccc(OC)cc4CCC32)cc1 (centres undefined)	KB-3-1 tox inconclusive (no result: ELG1 DNA repair, MCF10A rereplic, SW480 rerep)
COc1cc(OC)c(OC)cc1/C=N/NC(=S)NCCN1CCOCC1	none
COc1ccc(-c2coc3c(C(=O)NCc4cccs4)cccc23)c(C)c1	KB-3-1 tox inconclusive (no result: ELG1 DNA repair, MCF10A rereplic, SW480 rerep)
CCOc1ccc(Br)cc1S(=O)(=O)NC1CCCC1	KB-V1 MDR tox 16µM
CC(C)(C)c1ccc(CN2N=Nc3ccccc3S2(=O)=O)cc1	ELG1 DNA repair inconclusive, MCF10A rereplic inconclusive, KB-V1 MDR tox 8.2µM, SW480 rerep inconclusive, KB-3-1 tox 11.6µM
COc1ccc(/C=C/C(=O)c2ccc3c4c(cccc24)CC3)cc1OC	ELG1 DNA repair inconclusive, MCF10A rereplic 18µM, KB-V1 MDR tox 16µM, SW480 rerep inconclusive, KB-3-1 tox inconclusive
Cc1cc(/C=C2\C=Cc3ccccc32)cc(C)c1N	none (no result: ELG1 DNA repair, MCF10A rereplic, SW480 rerep)
Cc1nnc(SCC(=O)N2CCC(c3noc4ccc(F)cc34)CC2)s1	ELG1 DNA repair inconclusive, MCF10A rereplic inconclusive, KB-V1 MDR tox inconclusive
COc1ccc(NC(=O)CN2C(=O)C(C)Oc3ccccc32)cc1 (centres undefined)	KB-V1 MDR tox inconclusive
CCOC(=O)C1=C(C)NC(C)=C(C(=O)OCC)C1C(=O)OCC(=O)N1c2ccccc2CC1C (centres undefined)	ELG1 DNA repair 23µM
CCN(CC)CCn1c(=N)n(CCOc2ccccc2)c2ccccc21	SW480 rerep 11µM, KB-3-1 tox inconclusive
C/C(=N\NC(=O)c1cc(-c2ccncc2)nc2ccccc12)c1ccc(N2CCOCC2)cc1	MCF10A rereplic 5.8µM
CCC1CCC(C(=O)NC(C(=O)NCCN2CCOCC2)C(C)C)CC1 (centres undefined)	KB-V1 MDR tox inconclusive
CCCCOc1ccc(C(O)(CCC)CCN2CCOCC2)cc1 (centres undefined)	MCF10A rereplic inconclusive, KB-V1 MDR tox 10µM, SW480 rerep inconclusive, KB-3-1 tox 23µM
COc1ccc(C2=CC(=O)C[C@H](c3ccc(OC)cc3)C2)cc1	MCF10A rereplic inconclusive
Cc1ccc(S(=O)(=O)N2CCC(C(=O)Nc3ccc(S(=O)(=O)N4CCOCC4)cc3)CC2)cc1	KB-V1 MDR tox 16µM, KB-3-1 tox 23µM (no result: ELG1 DNA repair)
O=C(O)c1ccc(N/N=C/c2ccc(-c3cccc(Cl)c3)o2)cc1	ELG1 DNA repair inconclusive, MCF10A rereplic inconclusive, SW480 rerep 21µM, KB-3-1 tox inconclusive
Cc1nc2ccccn2c1C(=O)NCc1ccc2c(c1)OCO2	ELG1 DNA repair 16µM, KB-V1 MDR tox 16µM
Cc1ccc(-c2noc(CCC(=O)NC3CCCC3)n2)cc1	none
Cc1ccccc1CN1CCC(N2CCC(C(=O)NCC3CCCO3)CC2)CC1 (centres undefined)	MCF10A rereplic inconclusive, SW480 rerep inconclusive
